From article PMC7862700, “An all-to-all approach to the identification of sequence-specific readers for epigenetic DNA modifications on cytosine”

Legend:
Assay in all cases: DAPPL (digital affinity profiling via proximity ligation, sequencing); 10 mM Tris-HCl pH 7.5, 50 mM NaCl, 1 mM DTT, 4% glycerol, room temperature, 30 min; GST-TFs on glutathione beads, 16-mer random dsDNA library, 0.1% formaldehyde crosslink after washing; high values mean tight binding
Settings in all cases: protein: recombinant; tags: N-terminal GST; dsDNA, one strand shown
FLI1 = target: T1, FLI1 (Homo sapiens, UniProt Q01543 1-452)
T1 sequence: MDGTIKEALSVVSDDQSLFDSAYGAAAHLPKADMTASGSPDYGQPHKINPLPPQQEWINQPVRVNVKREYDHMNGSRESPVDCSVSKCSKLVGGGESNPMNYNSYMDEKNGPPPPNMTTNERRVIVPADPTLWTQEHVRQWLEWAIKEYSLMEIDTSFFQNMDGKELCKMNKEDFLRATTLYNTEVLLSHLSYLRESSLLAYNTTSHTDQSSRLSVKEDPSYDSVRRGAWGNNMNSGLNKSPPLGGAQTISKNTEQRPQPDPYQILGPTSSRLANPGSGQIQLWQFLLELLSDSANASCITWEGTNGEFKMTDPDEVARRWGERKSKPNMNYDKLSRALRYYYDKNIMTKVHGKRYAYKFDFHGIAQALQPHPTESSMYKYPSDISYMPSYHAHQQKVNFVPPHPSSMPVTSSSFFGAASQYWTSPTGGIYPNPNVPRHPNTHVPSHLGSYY
Outline: (§1)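 Human transcription factors carrying a GST fusion were produced in yeast, bound to glutathione beads, tagged with DNA barcodes and pooled together with a tag-only sample. Each pool was held with 200 nmole of a random double-stranded 16-mer DNA library in Tris/NaCl/DTT/glycerol buffer for 30 min at room temperature, then washed, crosslinked in 0.1% formaldehyde, proximity-ligated with BsaI/T4 ligase (1 h, 37 °C), PCR-amplified and sequenced on an Illumina NextSeq500. Binding signal is the read frequency of each hexamer for a given factor divided by its frequency in the tag-only sample.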

ELK1 = target: T2, ELK1 (Homo sapiens, UniProt P19419 1-428)
T2 sequence: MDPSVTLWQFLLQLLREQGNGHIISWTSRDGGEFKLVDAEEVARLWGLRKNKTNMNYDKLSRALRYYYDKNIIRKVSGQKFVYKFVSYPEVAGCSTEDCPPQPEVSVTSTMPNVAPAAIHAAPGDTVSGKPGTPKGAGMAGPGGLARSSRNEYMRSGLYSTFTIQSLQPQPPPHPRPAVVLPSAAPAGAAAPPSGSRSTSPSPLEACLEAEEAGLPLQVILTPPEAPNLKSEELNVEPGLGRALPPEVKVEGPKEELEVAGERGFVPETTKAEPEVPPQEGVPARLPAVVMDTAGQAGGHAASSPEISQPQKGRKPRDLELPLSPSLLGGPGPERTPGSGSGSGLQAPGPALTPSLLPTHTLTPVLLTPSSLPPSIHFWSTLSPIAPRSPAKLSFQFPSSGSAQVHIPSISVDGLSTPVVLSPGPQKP
Outline: as §1

GABPA = target: T3, GABPA (Homo sapiens, UniProt Q06546 1-454)
T3 sequence: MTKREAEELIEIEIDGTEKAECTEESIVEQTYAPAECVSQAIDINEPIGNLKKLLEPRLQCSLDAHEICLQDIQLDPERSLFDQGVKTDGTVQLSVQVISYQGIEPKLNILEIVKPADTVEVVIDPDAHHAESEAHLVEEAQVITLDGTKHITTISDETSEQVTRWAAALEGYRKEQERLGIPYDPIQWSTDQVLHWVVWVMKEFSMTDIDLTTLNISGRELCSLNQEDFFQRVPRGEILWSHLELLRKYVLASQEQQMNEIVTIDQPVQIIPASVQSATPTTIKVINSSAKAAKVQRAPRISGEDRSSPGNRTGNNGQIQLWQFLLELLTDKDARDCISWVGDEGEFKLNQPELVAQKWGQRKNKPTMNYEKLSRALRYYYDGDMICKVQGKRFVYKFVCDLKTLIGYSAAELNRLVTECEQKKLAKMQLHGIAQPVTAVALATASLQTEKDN
Outline: as §1

ELF1 = ELF1 (Homo sapiens, UniProt P32519 1-619)
Outline: as §1

EHF = target: T4, EHF (Homo sapiens, UniProt Q9NZC4 1-300)
T4 sequence: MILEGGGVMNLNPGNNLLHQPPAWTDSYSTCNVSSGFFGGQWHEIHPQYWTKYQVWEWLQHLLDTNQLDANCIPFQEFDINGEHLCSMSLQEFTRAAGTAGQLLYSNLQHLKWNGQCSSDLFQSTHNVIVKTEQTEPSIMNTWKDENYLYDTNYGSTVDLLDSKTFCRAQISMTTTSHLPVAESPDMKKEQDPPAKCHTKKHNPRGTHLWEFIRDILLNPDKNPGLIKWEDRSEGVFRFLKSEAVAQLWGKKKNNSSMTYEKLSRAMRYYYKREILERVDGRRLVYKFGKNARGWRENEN
Outline: as §1

SPI1 = SPI1 (Homo sapiens, UniProt P17947 1-270)
Outline: as §1

SPIB = SPIB (Homo sapiens, UniProt Q01892 1-262)
Outline: as §1

ELK3 = target: T5, ELK3 (Homo sapiens, UniProt P41970 1-407)
T5 sequence: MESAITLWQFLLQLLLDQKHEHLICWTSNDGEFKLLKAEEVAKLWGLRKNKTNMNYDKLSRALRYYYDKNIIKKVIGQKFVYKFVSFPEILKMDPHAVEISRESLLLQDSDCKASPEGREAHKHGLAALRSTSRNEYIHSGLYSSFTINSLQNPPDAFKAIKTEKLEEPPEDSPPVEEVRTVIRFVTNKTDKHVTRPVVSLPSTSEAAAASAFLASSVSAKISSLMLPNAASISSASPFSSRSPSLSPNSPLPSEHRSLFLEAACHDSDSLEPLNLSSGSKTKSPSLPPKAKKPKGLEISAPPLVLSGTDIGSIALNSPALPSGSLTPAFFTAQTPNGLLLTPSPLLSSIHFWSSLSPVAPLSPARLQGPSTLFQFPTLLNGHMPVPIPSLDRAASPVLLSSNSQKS
Outline: as §1

FEV = target: T6, FEV (Homo sapiens, UniProt Q99581 1-238)
T6 sequence: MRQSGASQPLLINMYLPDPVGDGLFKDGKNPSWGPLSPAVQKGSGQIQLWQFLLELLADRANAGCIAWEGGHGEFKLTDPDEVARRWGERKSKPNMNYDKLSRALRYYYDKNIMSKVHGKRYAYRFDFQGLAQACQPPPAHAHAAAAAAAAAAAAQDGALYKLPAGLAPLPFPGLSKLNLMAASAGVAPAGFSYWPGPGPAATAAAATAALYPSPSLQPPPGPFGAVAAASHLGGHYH
Outline: as §1

ETV5 = ETV5 (Homo sapiens, UniProt P41161 1-510)
Outline: as §1

SPIC = target: T7, SPIC (Homo sapiens, UniProt Q8N5J4 1-248)
T7 sequence: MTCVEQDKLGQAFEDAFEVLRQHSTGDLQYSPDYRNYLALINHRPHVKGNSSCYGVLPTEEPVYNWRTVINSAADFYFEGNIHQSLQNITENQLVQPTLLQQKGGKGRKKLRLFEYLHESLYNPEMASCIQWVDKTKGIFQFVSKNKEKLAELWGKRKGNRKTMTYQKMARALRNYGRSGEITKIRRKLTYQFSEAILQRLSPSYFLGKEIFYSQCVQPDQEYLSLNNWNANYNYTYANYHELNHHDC
Outline: as §1

ELF4 = ELF4 (Homo sapiens, UniProt Q99607 1-663)
Outline: as §1

ETV1 = ETV1 (Homo sapiens, UniProt P50549 1-477)
Outline: as §1

ERF = target: T8, ERF (Homo sapiens, UniProt P50548 1-548)
T8 sequence: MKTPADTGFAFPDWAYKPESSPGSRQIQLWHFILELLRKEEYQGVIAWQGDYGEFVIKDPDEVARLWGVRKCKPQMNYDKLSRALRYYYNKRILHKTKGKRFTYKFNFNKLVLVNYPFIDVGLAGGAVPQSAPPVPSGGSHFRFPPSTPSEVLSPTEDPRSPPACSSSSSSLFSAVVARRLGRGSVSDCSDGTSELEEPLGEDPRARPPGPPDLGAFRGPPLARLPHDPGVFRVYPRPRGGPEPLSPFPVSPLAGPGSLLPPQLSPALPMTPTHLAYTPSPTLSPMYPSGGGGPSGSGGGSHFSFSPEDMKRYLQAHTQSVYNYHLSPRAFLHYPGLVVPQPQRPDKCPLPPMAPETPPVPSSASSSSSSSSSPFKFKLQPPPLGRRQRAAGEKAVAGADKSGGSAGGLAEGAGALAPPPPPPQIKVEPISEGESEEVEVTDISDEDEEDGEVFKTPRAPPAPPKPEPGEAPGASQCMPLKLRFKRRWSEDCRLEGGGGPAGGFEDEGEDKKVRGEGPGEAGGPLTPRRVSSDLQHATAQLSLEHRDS
Outline: as §1

ETV3L = target: T9, ETV3L (Homo sapiens, UniProt Q6ZN32 1-361)
T9 sequence: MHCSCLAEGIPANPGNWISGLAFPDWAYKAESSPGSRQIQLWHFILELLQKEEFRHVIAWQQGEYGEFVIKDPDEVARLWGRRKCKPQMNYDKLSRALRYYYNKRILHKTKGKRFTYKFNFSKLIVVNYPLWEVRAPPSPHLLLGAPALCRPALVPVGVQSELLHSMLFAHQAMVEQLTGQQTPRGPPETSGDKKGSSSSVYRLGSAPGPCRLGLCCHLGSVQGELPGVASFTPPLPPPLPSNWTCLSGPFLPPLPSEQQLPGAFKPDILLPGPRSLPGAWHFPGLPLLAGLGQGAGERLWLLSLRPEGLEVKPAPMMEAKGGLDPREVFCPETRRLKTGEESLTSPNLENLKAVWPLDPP
Outline: as §1

ETS2 = target: T10, ETS2 (Homo sapiens, UniProt P15036 1-469)
T10 sequence: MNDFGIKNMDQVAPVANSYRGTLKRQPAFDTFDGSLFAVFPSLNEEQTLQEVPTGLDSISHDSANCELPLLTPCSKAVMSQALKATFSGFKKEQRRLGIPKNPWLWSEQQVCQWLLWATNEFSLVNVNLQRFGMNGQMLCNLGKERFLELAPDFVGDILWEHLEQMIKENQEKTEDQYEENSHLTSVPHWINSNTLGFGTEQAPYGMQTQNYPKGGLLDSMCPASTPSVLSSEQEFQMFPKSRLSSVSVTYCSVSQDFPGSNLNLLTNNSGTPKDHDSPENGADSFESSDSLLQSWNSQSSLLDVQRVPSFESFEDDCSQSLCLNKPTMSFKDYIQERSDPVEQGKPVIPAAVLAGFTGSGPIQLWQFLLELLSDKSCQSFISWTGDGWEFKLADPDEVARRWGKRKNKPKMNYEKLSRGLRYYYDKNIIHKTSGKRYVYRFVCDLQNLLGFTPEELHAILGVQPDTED
Outline: as §1

SPDEF = target: T11, SPDEF (Homo sapiens, UniProt O95238 1-335)
T11 sequence: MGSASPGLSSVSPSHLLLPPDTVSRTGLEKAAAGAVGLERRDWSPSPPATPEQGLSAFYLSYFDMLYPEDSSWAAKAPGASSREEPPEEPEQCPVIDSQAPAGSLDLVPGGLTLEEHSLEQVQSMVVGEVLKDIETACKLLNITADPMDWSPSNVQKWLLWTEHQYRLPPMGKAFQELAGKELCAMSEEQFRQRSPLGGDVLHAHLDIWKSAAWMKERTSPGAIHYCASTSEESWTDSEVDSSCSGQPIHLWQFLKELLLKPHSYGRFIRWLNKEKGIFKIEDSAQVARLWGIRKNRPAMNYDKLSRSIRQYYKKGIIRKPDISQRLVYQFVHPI
Outline: as §1

ETV3 = target: T12, ETV3 (Homo sapiens, UniProt P41162-2 1-143)
T12 sequence: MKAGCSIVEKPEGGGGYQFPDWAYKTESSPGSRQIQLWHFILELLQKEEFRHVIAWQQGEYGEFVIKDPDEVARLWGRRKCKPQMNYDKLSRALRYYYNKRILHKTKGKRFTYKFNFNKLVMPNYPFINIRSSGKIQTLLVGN
Outline: as §1

ETV6 = ETV6 (Homo sapiens, UniProt P41212 1-452)
Outline: as §1

Sequence of ELF4 (Q99607 whole entry): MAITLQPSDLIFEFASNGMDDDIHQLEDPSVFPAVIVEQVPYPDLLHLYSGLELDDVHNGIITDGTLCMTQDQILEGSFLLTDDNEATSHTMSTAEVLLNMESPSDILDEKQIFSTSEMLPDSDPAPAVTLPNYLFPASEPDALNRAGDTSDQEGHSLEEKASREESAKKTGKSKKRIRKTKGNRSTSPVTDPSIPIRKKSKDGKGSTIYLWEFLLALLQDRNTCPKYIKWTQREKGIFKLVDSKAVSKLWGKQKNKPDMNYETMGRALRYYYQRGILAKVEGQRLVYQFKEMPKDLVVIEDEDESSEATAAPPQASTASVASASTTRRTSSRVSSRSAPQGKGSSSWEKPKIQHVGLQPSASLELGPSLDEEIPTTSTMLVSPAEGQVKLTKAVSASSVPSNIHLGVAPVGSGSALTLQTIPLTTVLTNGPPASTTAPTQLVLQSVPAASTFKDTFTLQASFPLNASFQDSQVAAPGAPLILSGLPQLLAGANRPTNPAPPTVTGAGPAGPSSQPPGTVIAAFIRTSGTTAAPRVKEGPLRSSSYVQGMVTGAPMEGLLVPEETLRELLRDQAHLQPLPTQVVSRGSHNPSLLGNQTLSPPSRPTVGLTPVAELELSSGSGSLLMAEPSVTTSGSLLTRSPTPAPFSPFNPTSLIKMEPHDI
Sequence of ETV5 (P41161 whole entry): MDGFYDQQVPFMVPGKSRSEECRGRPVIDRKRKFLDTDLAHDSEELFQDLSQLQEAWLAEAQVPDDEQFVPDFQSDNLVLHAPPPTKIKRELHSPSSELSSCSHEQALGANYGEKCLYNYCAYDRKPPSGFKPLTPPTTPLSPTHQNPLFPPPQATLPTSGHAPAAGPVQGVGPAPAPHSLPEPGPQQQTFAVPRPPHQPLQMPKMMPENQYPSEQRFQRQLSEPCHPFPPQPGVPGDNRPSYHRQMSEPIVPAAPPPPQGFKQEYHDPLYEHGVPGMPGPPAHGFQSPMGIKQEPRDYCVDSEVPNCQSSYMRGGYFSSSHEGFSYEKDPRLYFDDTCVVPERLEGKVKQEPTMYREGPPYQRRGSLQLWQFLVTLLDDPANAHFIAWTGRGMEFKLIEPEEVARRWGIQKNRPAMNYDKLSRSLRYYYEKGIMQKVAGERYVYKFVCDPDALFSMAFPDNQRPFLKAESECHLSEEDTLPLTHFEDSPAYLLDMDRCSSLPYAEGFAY
Sequence of ETV6 (P41212 whole entry): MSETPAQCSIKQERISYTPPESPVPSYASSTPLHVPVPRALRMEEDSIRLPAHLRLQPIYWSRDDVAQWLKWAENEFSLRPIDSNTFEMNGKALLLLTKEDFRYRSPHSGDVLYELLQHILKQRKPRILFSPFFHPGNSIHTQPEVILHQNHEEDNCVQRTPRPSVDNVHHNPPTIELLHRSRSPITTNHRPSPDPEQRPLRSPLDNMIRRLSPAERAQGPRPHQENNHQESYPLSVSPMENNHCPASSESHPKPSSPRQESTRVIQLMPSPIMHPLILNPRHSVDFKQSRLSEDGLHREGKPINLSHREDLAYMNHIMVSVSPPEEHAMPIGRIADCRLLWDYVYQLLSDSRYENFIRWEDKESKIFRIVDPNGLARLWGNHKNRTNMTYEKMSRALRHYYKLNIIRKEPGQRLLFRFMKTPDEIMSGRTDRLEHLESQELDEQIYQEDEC
Sequence of ELF1 (P32519 whole entry): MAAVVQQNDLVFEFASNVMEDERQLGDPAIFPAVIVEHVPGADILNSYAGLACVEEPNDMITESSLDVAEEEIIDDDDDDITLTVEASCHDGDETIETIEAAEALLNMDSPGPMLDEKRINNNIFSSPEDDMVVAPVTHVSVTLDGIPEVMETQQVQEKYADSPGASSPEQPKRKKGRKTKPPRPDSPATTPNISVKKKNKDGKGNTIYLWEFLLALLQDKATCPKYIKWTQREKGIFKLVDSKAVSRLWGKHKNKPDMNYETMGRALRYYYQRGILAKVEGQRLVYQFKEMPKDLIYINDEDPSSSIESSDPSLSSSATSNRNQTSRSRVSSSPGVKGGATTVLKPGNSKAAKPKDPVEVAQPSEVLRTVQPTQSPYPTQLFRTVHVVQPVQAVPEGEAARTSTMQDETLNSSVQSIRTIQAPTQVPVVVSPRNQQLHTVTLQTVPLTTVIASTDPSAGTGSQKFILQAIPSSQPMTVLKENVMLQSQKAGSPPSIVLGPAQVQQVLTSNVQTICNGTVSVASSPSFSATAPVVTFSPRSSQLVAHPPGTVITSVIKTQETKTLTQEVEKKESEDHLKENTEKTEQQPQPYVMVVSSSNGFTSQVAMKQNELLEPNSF
Sequence of ETV1 (P50549 whole entry): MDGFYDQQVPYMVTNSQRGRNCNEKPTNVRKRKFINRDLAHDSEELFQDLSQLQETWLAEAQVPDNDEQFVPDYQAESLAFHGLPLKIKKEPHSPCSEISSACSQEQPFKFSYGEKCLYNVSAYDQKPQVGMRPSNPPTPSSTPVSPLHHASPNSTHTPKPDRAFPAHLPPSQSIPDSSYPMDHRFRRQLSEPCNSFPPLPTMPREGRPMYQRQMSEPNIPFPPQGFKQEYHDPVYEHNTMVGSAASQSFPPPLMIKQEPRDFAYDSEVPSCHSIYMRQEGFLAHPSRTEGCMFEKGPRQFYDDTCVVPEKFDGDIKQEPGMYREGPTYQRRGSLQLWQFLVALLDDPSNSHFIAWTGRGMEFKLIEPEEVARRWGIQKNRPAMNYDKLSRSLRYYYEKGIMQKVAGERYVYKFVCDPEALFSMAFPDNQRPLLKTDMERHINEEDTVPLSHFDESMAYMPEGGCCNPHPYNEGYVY
Sequence of SPIB (Q01892 whole entry): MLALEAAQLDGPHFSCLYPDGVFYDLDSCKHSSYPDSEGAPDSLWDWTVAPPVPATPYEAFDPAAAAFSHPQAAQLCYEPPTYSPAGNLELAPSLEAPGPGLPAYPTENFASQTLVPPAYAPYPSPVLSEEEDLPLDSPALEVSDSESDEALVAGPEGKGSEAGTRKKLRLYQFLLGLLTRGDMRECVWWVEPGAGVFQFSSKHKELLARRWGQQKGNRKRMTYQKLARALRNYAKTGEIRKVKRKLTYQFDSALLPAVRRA

TGCTGC
binding signal (FLI1): 1.15 fold enrichment (6-mer frequency, TF over GST control) | binding signal (ELK1): 1.15 fold enrichment (6-mer frequency, TF over GST control) | binding signal (GABPA): 1.16 fold enrichment (6-mer frequency, TF over GST control) | binding signal (ELF1): 1.21 fold enrichment (6-mer frequency, TF over GST control) | binding signal (EHF): 1.3 fold enrichment (6-mer frequency, TF over GST control) | binding signal (SPI1): 1.11 fold enrichment (6-mer frequency, TF over GST control) | binding signal (SPIB): 1.07 fold enrichment (6-mer frequency, TF over GST control) | binding signal (ELK3): 1.08 fold enrichment (6-mer frequency, TF over GST control) | binding signal (FEV): 1.15 fold enrichment (6-mer frequency, TF over GST control) | binding signal (ETV5): 1.17 fold enrichment (6-mer frequency, TF over GST control) | binding signal (SPIC): 1.3 fold enrichment (6-mer frequency, TF over GST control) | binding signal (ELF4): 1.16 fold enrichment (6-mer frequency, TF over GST control) | binding signal (ETV1): 1.13 fold enrichment (6-mer frequency, TF over GST control) | binding signal (ERF): 1.07 fold enrichment (6-mer frequency, TF over GST control) | binding signal (ETV3L): 1.34 fold enrichment (6-mer frequency, TF over GST control) | binding signal (ETS2): 1.15 fold enrichment (6-mer frequency, TF over GST control) | binding signal (SPDEF): 1.05 fold enrichment (6-mer frequency, TF over GST control) | binding signal (ETV3): 1.23 fold enrichment (6-mer frequency, TF over GST control) | binding signal (ETV6): 1.1 fold enrichment (6-mer frequency, TF over GST control)
